In PubChem BioAssay AID1159580 (chemical genetic matrix, 2015):
The whole screen tested about 5,500 compounds, of which about 2,000 (36%) were called active. Roughly 18% stayed inconclusive and do not appear here. Cut-off read from the data, not from the text of the source: active = normalized growth mostly below about 0.91 (no sharp cut-off); inconclusive = no clear call, values can overlap the other calls; inactive = mostly above about 0.92. The list shows a part of the results.

Assay: chemical genetic growth profiling, strain panel (AID 1159580);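 note: tested at 20 µM; growth read once vehicle control cultures reached saturation at 30 °C; 1 = growth at the plate median or of vehicle wells; lower values mean less growth of the strain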
Settings: S. cerevisiae deletion strains, growth OD

Measured: normalized growth

C[Se]C[C@H](N)C(=O)O
inactive: locus YAL013W, strain DEP1, stronger effect = lower value 0.981 | locus YAL040C, strain CLN3, stronger effect = lower value 1.05 | locus YCL061C, strain MRC1 (second series), stronger effect = lower value 0.983 | locus YDR150W, strain NUM1, stronger effect = lower value 1 | locus YDR363W, strain ESC2, stronger effect = lower value 0.949 | locus YER002W, strain NOP16, stronger effect = lower value 0.984 | locus YNL175C, strain NOP13, stronger effect = lower value 0.953 | locus YNL197C, strain WHI3, stronger effect = lower value 0.981 | locus YNL224C, strain SQS1, stronger effect = lower value 0.97 | locus YNL322C, strain KRE1, stronger effect = lower value 0.981 | locus YOR083W, strain WHI5 (second series), stronger effect = lower value 0.984 | locus YPL241C, strain CIN2, stronger effect = lower value 0.983
